Data as given in ChEMBL document CHEMBL4513216, “Probing the Open Global Health Chemical Diversity Library for Multistage-Active Starting Points for Next-Generation Antimalarials” (ACS Infect Dis, 2020).
Out of some 69,000 compounds screened, about 8,600 (12%) showed an effect of 50% or more. The sample as a whole holds a higher share of strong results than the screen did.

The compounds below were run on Plasmodium berghei (assay: Screen against P. berghei liver stage (PbLuc), transformed with Luciferase, at 10uM). Details: tested at 10 uM.
Assay type: functional, HepG2

SMILES | INHIBITION
O=C(c1cc(-c2cccnc2)[nH]n1)N1CCCC(Cc2ccccn2)C1 (stereo not drawn) | -12.76%
COCC(=O)N1CCC2(CCCN(Cc3ccc(Cl)cc3)CC2)CC1 | 17.6%
CC(C)(Oc1ccc(F)cc1)C(=O)NCc1ccco1 | -0.797%
CN1C[C@H](c2ccccc2)[C@H]2CN(C(=O)Cc3ccc(O)cc3)CC[C@H]21 | 27.35%
CN(C(=O)CN1CCc2nn(C)c(=O)cc2C1)c1nccs1 | 29%
Cc1ccc2[nH]c(CN3CC[C@@H](N4CCN(C)CC4)[C@H](O)C3)c(C)c2c1 | 34%
COC(=O)c1ccc(CNC(=O)Nc2ccc(=O)n(C)c2)cc1 | 59.3%
O=C(c1ccc(-c2cccc3c2CCNC3)o1)N1CCOCC1 | 39.1%
Cc1cc(C(=O)N2CCN(c3nc4c(C(C)C)cccc4s3)CC2)on1 | 92.1%
CC1CCCN(c2ccccc2OCC(=O)NC2CC2)C1 (stereo not drawn) | 42.6%
CN(CCNC(=O)c1cnc(-c2ccccc2)nc1)S(C)(=O)=O | 57.1%
O=C1C(NCc2ccc3c(c2)CCO3)CCN1Cc1ccccc1 (stereo not drawn) | 6.88%
CC(C)n1cnc2c1C(C(=O)NCCO)N(Cc1ccccc1)CC2 (stereo not drawn) | -18.4%
O=C(NCc1csc(-c2cnccn2)n1)c1cnn2c1CCCC2 | 8.7%
CCN(CCCc1ccccc1C)S(C)(=O)=O | 14.1%
c1cncc(CN2CCn3c(Cn4cncn4)cnc3C2)c1 | 31.1%
O=C(O)c1ccc(COc2cccc(Cl)c2)s1 | 8.49%
Cc1noc(-c2ccnc(Oc3cccc(CN4CCCC4)c3F)c2)n1 | 83.3%
COc1c(CNCc2nnc3n2CCCCC3)c(C(C)C)nn1C | 27.9%
Cc1ccc(-c2noc(C3CCN3C(=O)c3cc[nH]n3)n2)s1 (stereo not drawn) | 85%
O=C(c1ccc(-c2ccc(O)nc2)s1)N1CCCCCC1 | -13.87%
COc1cccc(-n2nnc(C(=O)N3CCC(C(N)=O)CC3)c2C)c1 | 13.115%
CN(CCOc1ccc(F)cc1)S(=O)(=O)c1cnn(C)c1 | 21.2%
CN(C)c1ccc(CNC(=O)NCCc2cccs2)cn1 | -11.9%
CC(C)c1nc(C2CCCN(C(=O)Cn3ccccc3=O)C2)no1 (stereo not drawn) | -7.31%
O=C(c1cccnc1)N1CCC2(CC1)CCN(c1ccsc1)C2=O | 16.6%
Cc1ccc(Cl)cc1C(=O)N1CCC2(CC1)c1ccccc1[C@@H](N)[C@@H]2O | 80.1%

SMILES | INHIBITION
COCC1CCN(C(=O)c2cn(Cc3ccccc3F)nn2)CC1 | 14.2%
COc1ccc(C(=O)n2nc(C)c(C)c2C)cc1 | 30.7%
CCn1cc(CN2C[C@@H]3CCCN3C[C@@H]2CCSC)c(C)n1 | 46.1%
Cn1cnnc1C1CCN(C(=O)CCCOc2ccccc2)CC1 | 28.8%
O=C(NCCN1CCNC1=O)c1cnc(-c2cccnc2)nc1 | 15.64%
c1cncc(CN2CC[C@H]3O[C@@H](COCC4CCOCC4)CC[C@H]32)c1 | 33.4%
CC(C)c1cc(C(=O)N2CCN(c3ccc(F)c(Cl)c3)CC2)n(C)n1 | 50.8%
CCN(CC)CCNC(=O)c1cnc(C(C)(C)C)s1 | 4.88%
O=C(NC1CC1)C1=CC2(CCN(CC3CC3)CC2)c2ccccc21 | 37.1%
CNc1cncc(C2CCCN2S(=O)(=O)c2cccc(F)c2)n1 (stereo not drawn) | 14.7%
OCC(O)CSCc1ccc(F)cc1Cl (stereo not drawn) | -15.6%
CN(Cc1noc(C(C)(C)C)n1)Cc1ccccc1N1CCCC1 | -2.92%
CC(C)c1noc(CCC(=O)NCC2CC2)n1 | 38.5%
Cc1cc(N2CCC(N(C)Cc3cccnc3)C2=O)n(C)n1 (stereo not drawn) | 59.3%
O=C(Cc1ccsc1)N1C[C@@H]2OCCN(CC3CC3)[C@@H]2C1 | 31.4%
CN1CCN(c2ccccc2NC(=O)c2ccco2)CC1 | 50.4%
Cc1nc2cc(OCc3nc(C(=O)NC(C)(CO)CO)co3)ccc2s1 | 74.5%
O=C1CC[C@H](C(=O)Nc2cnn(-c3ccccc3Br)c2)N1 | 30%
CNC(=O)[C@@]12CCO[C@@H]1CCN(Cc1scnc1C)C2 | 19%
COc1cc(N2CCC3(CC2)OCC(=O)NC3C)ncn1 (stereo not drawn) | 10.6%
CCn1c(C)nnc1SCCNc1nc(C)ncc1S(C)(=O)=O | -22.4%
Cc1ccc(S(=O)(=O)N2C[C@H]3C[C@H](NC(=O)c4cscn4)[C@H]3C2)cc1 | 25.6%
Cc1cc(C)nc(N2CCC(c3c(C(N)=O)sc4ccccc34)C2)n1 (stereo not drawn) | -14.2%
Cc1nonc1NC(=O)CCn1cc(Br)ccc1=O | 20.3%
COc1ncccc1NC(=O)c1[nH]nc(C(C)C)c1Br | -41.6%
CN(C)C(=O)COC1COC2(CCN(c3cnccn3)CC2)C1 (stereo not drawn) | 21.6%
